Here are results for 97 compounds from PubChem BioAssay AID430 (Sanford-Burnham Center for Chemical Genomics, 2006).

Hit rate of the full screen: of about 63,000 compounds, about 1,100 (1.7%) were called active. Rule as the data show it: active = cytotoxicity above about 50%; inactive = the rest. What follows is part of a selection rich in actives, with near analogues and random picks from the rest. Results with a measured potency or affinity are listed apart.

This assay can be described thus: cytotoxicity in HPDE-C7 cells, cell-based, fluorescence, HTS (AID 430).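 Also: cells exposed to compound for 48 hours before viability readout; 0% = vehicle and 100% = reference cytotoxic drug.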 Particulars: HPDE-C7 pancreatic duct cells viability, at 10 µM, hits give high values.
For `Cc1cccc(Nc2ccccc2C(=O)O)c1C`, the cytotoxicity is 3.8% (inactive). With `O=C(Cc1cccs1)Nc1nc(-c2ccccc2)cs1` the figure was -35.2% (inactive). Regarding `Cc1ccc2c(c1)c1c3n2CCN(C(=O)C2CC2)C3CCC1` (configuration not stated), the cytotoxicity is -6.9% (inactive). With `COCCNC(=O)C(C)OC(=O)c1cc2occc2n1C` (configuration not stated) the figure was -3.5% (inactive). In the case of `CCOC(=O)Nc1ccc2c(c1)Sc1ccccc1N2C(=O)CCN1CCOCC1`, the cytotoxicity is 11.7% (inactive). With `CC(NC(=O)NC1CCCCC1)C(c1cccs1)N1CCOCC1` (configuration not stated) the figure was -7.5% (inactive). For `CC(C)NS(=O)(=O)c1ccc(CCC(=O)O)cc1` the value was -5.7% (inactive); for `COc1ccc2nc(NC(=O)c3ccc4ncsc4c3)sc2c1`, 0.5% (inactive).

Take `Cc1ccc(/C(O)=C2\C(=O)C(=O)N(c3cc(C)on3)C2c2cccc(Br)c2)cc1` (configuration not stated): the cytotoxicity is 49.9% (inactive).

Turning to `O=c1c2c3nc4ccccc4nc3n(/N=C/c3ccco3)c2ncn1CCC1=CCCCC1`, the cytotoxicity was 23% (inactive). With `Cc1ccc(C(=O)CC(C(=O)O)n2ccc(C)n2)cc1` (configuration not stated), the cytotoxicity is 4% (inactive). With `CCN1CCCC1CN(Cc1cc2cc(C)cc(C)c2[nH]c1=O)C(=O)Nc1ccccc1OC` (configuration not stated), the cytotoxicity is 15.1% (inactive). With `CN(C)/C=C1/Sc2ccccc2C1=O` the figure was -34.3% (inactive); with `Cc1nc(NCc2ccco2)c2c3c(sc2n1)CCC3`, 56.1% (active); with `O=C(Nc1cccc(Cl)c1)N1CCN(Cc2ccccc2)CC1`, 17.3% (inactive). As for `c1csc(-c2nn[nH]n2)c1`, the cytotoxicity was -3.1% (inactive). As for `Nc1c(C(=O)NCc2ccco2)sc2nc3c(cc12)C(=O)CCC3`, the cytotoxicity was 56.5% (active). For `COC(=O)C1(C)NC(c2cccs2)C2C(=O)N(c3ccc(F)cc3)C(=O)C21` (configuration not stated), the cytotoxicity was 3.3% (inactive). For `CCCNC(=O)c1ccccc1NS(=O)(=O)c1ccc2c(c1)OCCO2` the value was 14.8% (inactive); for `O=C(O)CCC(=O)N1CCc2cc(S(=O)(=O)N3CCN(c4ccc(F)cc4)CC3)ccc21`, 3.1% (inactive); for `COc1ccc(-c2nnc(NC(=O)C(C)C)o2)cc1`, -7.7% (inactive). With `COc1cc(OC)nc(NC(=O)COC(=O)C2CCCCC2)n1`, the cytotoxicity was 8.7% (inactive).

Regarding `COCCOC(=O)c1[nH]c2c(c1C)C(=O)CC(c1cc(OC)ccc1OC)C2` (configuration not stated), the cytotoxicity is 16.4% (inactive). Regarding `Cc1cccc(NC(=O)N2CCC(NC(=O)c3ccccc3C)CC2)c1`, the cytotoxicity is 2.1% (inactive). For `COc1ccc2[nH]c(=O)c(CN(Cc3ccco3)C(=O)c3ccccc3)cc2c1`, the cytotoxicity was -8.8% (inactive). With `CC(C)CCOCC1CC2(CC(C)(c3csc(N)n3)OC2=O)C(=O)O1` (configuration not stated) the figure was -2.2% (inactive); with `CN1CCN(c2nc(N3CCN(CCO)CC3)nc3ccccc23)CC1`, -2.1% (inactive). With `CCn1[nH]c(=O)c(=Nc2c(C)n(C)n(-c3ccccc3)c2=O)cc1-c1ccc(Cl)cc1` the figure was -9.8% (inactive); with `CCN(CC)CCCN(Cc1cc2cc3c(cc2[nH]c1=O)OCCO3)C(=O)Nc1ccc(F)cc1`, 0.9% (inactive). Consider `CCOc1ccc(OCc2ccc(C(=O)NCc3ccncc3)o2)cc1`, for which the cytotoxicity is -3% (inactive). With `O=S(=O)(Nc1nc2ccccc2nc1NCCO)c1cccc(Cl)c1` the figure was 12.5% (inactive); with `CCOC(=O)C1CCN(C(=O)c2ccc(SC)cc2OC)CC1`, -4.9% (inactive); with `Cc1ccc(S(=O)(=O)Nc2ccc(S(=O)(=O)N3CCCC3)cc2)cc1`, 8.3% (inactive). With `Cc1nc(N2CCC(C)CC2)c2c(C)c(C(=O)O)sc2n1` the figure was -38.1% (inactive).

Turning to `CC(=O)Nc1nc2c(F)cccc2s1`, the cytotoxicity was 9.8% (inactive). For `C/C=C(\CS(=O)(=O)c1ccccc1)S(=O)(=O)c1ccccc1` the value was 35.4% (inactive). Take `O=c1[nH]c(Cc2ccccc2)nc2c1oc1ccccc12`: the cytotoxicity is -7.5% (inactive). With `Cc1ccc(NC(=O)N2CCCC2C(=O)NCCc2ccccc2)cc1` (configuration not stated) the figure was -9.2% (inactive); with `Cc1ccc2c(CC(=O)NCc3ccco3)coc2c1C`, 64.7% (active).

In the case of `COc1cc2c(=O)n(Cc3ccccc3)c(=O)n(CC(=O)C(C)(C)C)c2cc1OC`, the cytotoxicity was -17.8% (inactive). With `Cc1ccccc1N(C)S(=O)(=O)c1ccc2[nH]cc(C(=O)NCC3CCCO3)c(=O)c2c1` (configuration not stated), the cytotoxicity is -13.7% (inactive). In the case of `CCCCN(C(=O)NC(=O)Nc1c(C)cc(C)cc1C)S(C)(=O)=O`, the cytotoxicity was 4.6% (inactive). For `Cc1cc(N2C(=O)C(=O)/C(=C(/O)c3ccc(F)cc3)C2c2cccc(Br)c2)no1` (configuration not stated) the value was 71.5% (active); for `O=C(CSCc1ccco1)c1cccs1`, -7.2% (inactive). With `COc1ccc2nc(NCCO)[nH]c2c1` the figure was -13.5% (inactive); with `Cc1ccc2[nH]c(=O)c(CN(CCc3ccccc3)Cc3nnnn3CC3CCCO3)cc2c1` (configuration not stated), 9.4% (inactive); with `O=C(NC1CCCCC1)c1sc(=S)n2c1[nH]c(=O)c1ccccc12`, 82.6% (active). For `CN1/C(=C\C(=O)c2ccco2)C(C)(C)c2ccccc21` the value was -14.9% (inactive); for `Cc1ccc2[nH]c3c(N4CCOCC4)ncnc3c2c1`, 5.1% (inactive); for `Cc1ccc(Nc2oc(C)nc2C#N)cc1`, 2.5% (inactive).

Regarding `O=C(Nc1nnc(-c2cccs2)o1)c1ccco1`, the cytotoxicity was -23% (inactive).

As to `Oc1c(CN2CCCCC2)cc(COCc2ccccc2)c2cccnc12`, the cytotoxicity was -10.8% (inactive). With `Cc1cnc(C(=O)Nc2ccc(N3CCN(C(=O)OC(C)(C)C)CC3)cc2)cn1` the figure was 50.5% (active); with `CCCc1[nH]nc2c1C(c1ccncc1)C(C#N)=C(N)O2` (configuration not stated), 6.1% (inactive). For `CCOc1cc(NC(=O)c2ccco2)c(OCC)cc1NC(=O)Cc1cccc(OC)c1` the value was -10.3% (inactive). With `CCCCn1c(NC(=O)c2ccccc2Cl)c(C#N)c2nc3ccccc3nc21` the figure was 61.7% (active); with `O=C1CC(c2ccccc2)Sc2ccccc2N1` (configuration not stated), -15% (inactive); with `COC(=O)Nc1nc2ccc(Sc3ccccc3)cc2[nH]1`, 60.6% (active). With `c1ccc(Nc2nc(N3CCCCC3)nc(N3CCNCC3)n2)cc1`, the cytotoxicity is 71.8% (active). For `CCn1cc(C(=O)NCCCN(C)c2ccccc2)c(=O)c2cc(S(=O)(=O)N(C)C)ccc21` the value was 10.5% (inactive); for `CC(C)C[C@H](NC(=O)OC(C)(C)C)c1nnc(SCc2cccc(F)c2)o1`, -12% (inactive). With `CCOCCCN1CC(C(=O)NCCc2ccccc2)CC1=O` (configuration not stated) the figure was -5.3% (inactive); with `CC(=O)Nc1cc(C(F)(F)F)ccc1N1CCOCC1`, 14.9% (inactive).

As to `O=C(CSc1nnc(-c2ccco2)c(-c2ccco2)n1)Nc1ccccc1`, the cytotoxicity was 9.9% (inactive). With `O=C(Cn1cnc2ccccc2c1=O)c1ccc2c(c1)OCCO2` the figure was -6.3% (inactive). As to `COc1ccc(Nc2cc(=O)n(C3CCCCC3)c(=O)[nH]2)c(OC)c1`, the cytotoxicity was -11.4% (inactive). With `CCN1CCN(CCNC(=O)c2ccc(CS(=O)(=O)c3ccccc3C)o2)CC1` the figure was -0.5% (inactive); with `Cc1cc(C(=O)N2CCN(c3ncccn3)CC2)c(C)o1`, 2.2% (inactive). As to `COc1ccc(NC(=O)c2ocnc2C)cc1OC`, the cytotoxicity is -32.7% (inactive). In the case of `CSc1ccc(/C=N/n2nnnc2N)cc1`, the cytotoxicity is -10.4% (inactive). With `CCN1C(=O)CC(N2CCC(C(=O)OC)CC2)C1=O` (configuration not stated) the figure was -6.2% (inactive). For `CCCC(=O)Nc1cc(OC)c(OC)cc1C(=O)O` the value was 6.8% (inactive).

For `CCOC(=O)C1=C(N)n2c(s/c(=C/c3ccco3)c2=O)=C(C(=O)OC)C1c1ccco1` (configuration not stated), the cytotoxicity is 75.9% (active). Turning to `CCOC(=O)N1CCN(S(=O)(=O)c2cc(Cl)c(OC)cc2Cl)CC1`, the cytotoxicity was -2.9% (inactive).

`O=C(Nc1nc2c(s1)CCc1ccccc1-2)c1ccco1`: the cytotoxicity was 15.6% (inactive). With `COc1ccc2cc3cc(C(=O)Nc4ccc5c(c4)OCCO5)oc3nc2c1` the figure was 2% (inactive); with `CCCn1c(NC(=O)c2cccc(S(=O)(=O)N3CCCC3)c2)nc2ccccc21`, 61.9% (active). For `Cc1nnc(SCc2ccc(Cl)cc2)n1CC1CCCO1` (configuration not stated) the value was 2.4% (inactive); for `Cc1nc(N2CCC(C(N)=O)CC2)c2nnn(Cc3ccccc3)c2n1`, 4.3% (inactive); for `Cc1cc(=O)[nH]c(SCC(=O)NCc2ccco2)n1`, -38.4% (inactive). With `O=C(Nc1cnn(Cc2ccc(F)cc2)c1)c1cc2nc(-c3ccco3)cc(C(F)(F)F)n2n1` the figure was 38.9% (inactive); with `CCC(=O)Nc1nnc(SCC(=O)Nc2ccc(F)cc2)s1`, 2.1% (inactive).

In the case of `COc1ccc(-c2noc(CSc3nc4ccccc4c(=O)n3-c3ccccc3)n2)cc1OC`, the cytotoxicity was -10.3% (inactive). For `O=C(c1cc2cc(Cl)ccc2oc1=O)N1CCCC1` the value was -1.3% (inactive). With `COC(=O)c1ccc(Oc2cc(C)nc(SC)n2)cc1`, the cytotoxicity was 50.6% (active). With `COC(=O)c1ccc(Oc2nc(C)cc(Oc3ccccc3)n2)cc1` the figure was -4.8% (inactive); with `COc1ccc(C(NC(=O)c2ccco2)c2ccc(OC)c(OC)c2)cc1OC`, -8.3% (inactive). Turning to `CCCCS(=O)(=O)/C=C\C=C/S(=O)(=O)CCCC`, the cytotoxicity was 111% (active). With `CC1=C(C(N)=O)C(c2cccnc2)n2nc(-c3cccc(C)c3)nc2N1` (configuration not stated) the figure was -15.3% (inactive). For `O=C(O)CCCNc1cc(N2CCC3(CC2)OCCO3)c2noc3c2c1C(=O)c1ccccc1-3` the value was 34.7% (inactive); for `N#Cc1c(-c2cccs2)cc(-c2ccccn2)nc1N`, 42.3% (inactive).

In the case of `Cc1cc(NCCCN2CCOCC2)n2ncc(-c3ccc(Cl)cc3)c2n1`, the cytotoxicity was 11.9% (inactive). For `O=C(CCSc1ccccc1)N1CCOCC1` the value was 2.9% (inactive). Turning to `O=C(CCN1c2ccccc2Sc2ccccc21)OCc1nnc(-c2ccccc2)o1`, the cytotoxicity is 5.5% (inactive). Turning to `COc1cc(-c2csc(C)n2)ccc1O`, the cytotoxicity was -29.1% (inactive). Take `COc1cc2c(=O)n(Cc3ccco3)c(=O)n(CC(=O)c3cccc(Br)c3)c2cc1OC`: the cytotoxicity is 55% (active).

In the case of `Clc1ccc(OCc2nc(-c3ccccn3)no2)c(Br)c1`, the cytotoxicity was 4.3% (inactive).
